# HTT aggregate = reduces HttQ103-GFP aggregates in PC12 cells. PC12 HttQ103-GFP aggregates, Acumen cytometry, 40 h. Potency, µM (highest dose often 46.1 µM), usual class: inhibitors. hit rate 1.1% among 220,000. AID 1688; further: nearly all actives have a fitted effect of over 60% in size
#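 Using laser scanning cytometry, GFP-positive aggregates were counted after lysis of PC12 cells induced with 100 nM tebufenozide to express HTT exon 1 Q103–GFP. Compounds were tested in titration.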
# TGFb SMAD3 inh = inhibitors of TGF-b signaling | hit rate 1.2% among 410,000 | Potency, µM (series often up to 46.1 µM), hits mostly inhibitors | HepG2 CAGA-GFP TGF-b/SMAD3 reporter, GFP fluorescence, 18 h; TGF-beta stimulated, 500 pg/mL final; further: nearly all actives have a fitted effect of over 65% in size
#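 Using HEPG2 CAGA-GFP reporter cells at 1000 cells/well, we pinned test compounds, stimulated with recombinant TGF-beta (500 pg/mL final) and measured total well GFP after 18 h.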
# HepG2 tox = HepG2 cytotoxicity, counter-screen for TGF-b inhibitors. Potency, µM (series often up to 46.1 µM), actives largely listed as cytotoxic. hit rate 0.76% among 410,000. HepG2 CAGA-GFP viability, ATP luminescence, 18 h. AID 588856
#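 HepG2 CAGA-GFP cells (1000/well, DMEM with 1% FBS) received compound, then TGF-beta at 500 pg/mL final, and were incubated 18 hours at 37 degrees C. Viability was read by CellTiter-Glo luminescence. Media-only wells were set as complete cell-killing and DMSO as no toxicity.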
# S2 tox = cell viability loss in ATXN counter-screen. S2 cells (HEK-293 line with an ATXN2-luciferase reporter) viability, CellTiter-Fluor protease fluorescence, 24 h. Potency, µM (highest dose often 56.7 µM), most hits filed as cytotoxic. hit rate 0.49% among 400,000. AID 651635; further: nearly all actives have a fitted effect of over 40% in size
# ATXN2 expr inh = inhibitors of ATXN2 expression; HEK-293 ATXN2-luciferase reporter, luminescence, 24 h; Potency, µM (top dose mostly 57 µM), actives largely listed as inhibitors; hit rate 0.72% among 360,000; further: nearly all actives have a fitted effect of over 55% in size
#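 qHTS (up to 57 uM final) was run with 24 h compound exposure of reporter cells at 37 °C. Each well was multiplexed: SteadyGlo luminescence measured ATXN2-luciferase expression after a fluorogenic Gly-Phe-AFC viability readout (25 uM final).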
# HTT cytoprotect = Huntington cell model cytoprotection by ATP luminescence. PC12 HTT-Q103 induced, cytoprotection, ATP luminescence, 40 h. Potency, µM (titrated, usually from 56.4 µM), most hits filed as activators. hit rate 0.14% among 230,000. AID 1471; further: nearly all actives have a fitted effect of over 45% in size
#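 Huntington model: PC12 line, ecdysone-inducible HTTQ103 exon1–GFP, tebufenozide 100 nM. Test articles in a dose series. Endpoint luminescence from cellular ATP.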
# A number is an active result; . = inactive; ? = inconclusive; / = no result shown; [ ] = remark or other dose. Sampled rows, rich in hits. Any-hit rate of the full collection: about 2.8%. The call rests on the fitted dose curve; in most records, active means well fitted curve in the direction sought with a large enough effect; inconclusive means small, poorly fitted or top-dose-only effect, or another doubt; inactive means no such curve, though single readings can be large; an effect the other way counts as inactive or inconclusive.
SMILES,HTT aggregate,TGFb SMAD3 inh,HepG2 tox,S2 tox,ATXN2 expr inh,HTT cytoprotect
CCC1CCCCN1S(=O)(=O)c1cc(C(=O)Nc2ccc(C)c(F)c2)ccc1F (stereo unspecified),/,11µM,.,/,/,/
Cc1ccc(NC(=O)c2ccc(NCCCN3CCOCC3)c([N+](=O)[O-])c2)cc1Cl,25µM,.,.,.,.,.[10 µM]
Cc1cc(C)c2cccnc2c1O,/,3.2µM,.,/,/,/
C=C1C=C(C)n2ncc(C(=O)Nc3ccccc3C(=O)OC)c2N1,/,.,.,/,/,/
O=C(/C=C/c1cccnc1)/C=C/c1cccnc1,.[9.22 µM],3.5µM,6.3µM,?,?,.[10 µM]
Cc1cccc(C(=O)N/N=C/c2coc3ccccc3c2=O)c1,/,.,.,.,.,/
Cc1ccc(C)c(CN2C(=O)c3ccccc3S(=O)(=O)c3ccc(C(=O)NCCC4=CCCCC4)cc32)c1,/,/,.,/,/,/
Cc1ccc(CSc2nnc(-c3ccccn3)n2Cc2cccs2)cc1,/,?,.,?,?,/
C[n+]1ccc(/C=C/c2ccc([N+](C)(C)C)cc2)c2ccccc21,/,4.47µM,.,/,/,/
COc1ccccc1CNS(=O)(=O)c1ccc(-c2cnc(C3CC3)o2)cc1,/,11µM,.,?,.,/
Cc1ccc(C(=O)N2CCOc3ccc(CN4CCN(Cc5ccccn5)CC4)cc3C2)cc1,/,/,/,.,/,/
COC(=O)[C@@H]1CCCN1Cc1ccc2c(c1)CN(Cc1cccn1-c1ccccn1)CCO2,/,/,/,.,/,/
CNc1ccc(Br)cc(C(=O)/C=C/c2ccc3c(c2)OCO3)c1=O,.,?,.,.,?,.
COc1ccccc1C1CN(CCNC(=O)c2cscn2)Cc2ccccc2O1 (stereo unspecified),/,/,/,.,/,/
C=C[C@@H]1c2c(F)cccc2N(S(=O)(=O)c2ccc(C)cc2)[C@H](c2ccc(OC(C)=O)cc2)C1(C#N)C#N,/,?,.,32µM,?,/
C#CCn1c(=NC(=O)c2ccc(S(=O)(=O)N3CCc4ccccc4C3)cc2)sc2cc(S(N)(=O)=O)ccc21,10µM,.,2.8µM,18µM,?,.[10 µM]
NC(=O)C1CC2(NC(=O)NC2=O)c2cc(F)ccc2O1 (stereo unspecified),.,/,/,/,/,.
C/[N+]([O-])=C\c1coc2ccccc2c1=O,.,.,.,.,.,.[10 µM]
O=C(Nc1ccc(N2CCCCC2)cc1)c1ccccn1,?,.,.,.,1.8µM,/
CCC/C=C/C1C(=O)C2OC2C2(OCC(CC)(CC)CO2)C1CO (stereo unspecified),/,/,/,/,/,.[10 µM]
Cc1ccc(S(=O)(=O)N2CCCc3cc(NS(=O)(=O)c4cccc(Cl)c4)ccc32)cc1,/,10µM,.,?,?,/
Cc1ccccc1NC(=O)Cc1nc(COC(=O)c2ccc(S(C)(=O)=O)c([N+](=O)[O-])c2)cs1,/,13µM,.,?,/,/
Nc1ccc(O)cc1,/,4.5µM,14µM,?,.,?
Cn1cc(CN2CCCC(C(=O)Nc3ccc(-c4cccc(F)c4)cc3)C2)cn1 (stereo unspecified),/,?,.,32µM,/,/
N#Cc1ccc(C(=O)NCC(c2ccco2)N2CCCCC2)cc1 (stereo unspecified),.,.,.,.,.,.
CCOC(=O)C1=C(C2=CCCCC2)c2ccc(OC)cc2N(S(=O)(=O)C(F)(F)F)C1C(=O)OCC (stereo unspecified),/,14.1µM,.,?,?,/
COc1ccc2cc3c(N)nn(C(=O)Cc4ccccc4OC)c3nc2c1,4.5µM,?,.,?,.,.
Cc1ccc2c(c1)CN(CCNC(=O)C(C)Oc1ccccc1)CC(C)O2 (stereo unspecified),/,/,/,.,/,/

# From PubChem
